# The sample as a whole holds a higher share of the strongest signals than the screen did.
# Assays:
# Assay in all cases: glycan array binding signal (z-score within array); higher = stronger binding
# [1] = system: GlcNAc(a1-3)Gal(b1-4)GlcNAc; conditions: glycan notation: IUPAC condensed, linker removed
# In short: (§1)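 Glycan array data were curated from 3228 arrays in the Consortium for Functional Glycomics database and kept only where the protein sequence was available. Glycan names were converted to IUPAC-condensed notation, and columns mapping to the same glycan were averaged. The binding signal is a within-array Z-score, averaged across arrays of the same protein sequence at different concentrations or buffers and across linkers. Negative Z-scores can be read as non-binding.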
# [2] = system: GalNAc(b1-4)GlcNAc(b1-2)Man(a1-3)[GalNAc(b1-4)GlcNAc(b1-2)Man(a1-6)]Man(b1-4)GlcNAc(b1-4)GlcNAc; conditions: glycan notation: IUPAC condensed, linker removed
# In short: as §1
# [3] = system: GlcNAc(a1-4)Gal(b1-4)GlcNAc(b1-3)Gal(b1-4)[Fuc(a1-3)]GlcNAc(b1-3)Gal(b1-4)[Fuc(a1-3)]GlcNAc; conditions: glycan notation: IUPAC condensed, linker removed
# In short: as §1
# [4] = system: Glc(a1-4)Glc(a1-4)Glc(a1-4)Glc; conditions: glycan notation: IUPAC condensed, linker removed
# In short: as §1
# [5] = system: Glc(a1-6)Glc(a1-6)Glc(a1-6)Glc; conditions: glycan notation: IUPAC condensed, linker removed
# In short: as §1
# [6] = system: Glc(a1-6)Glc(a1-6)Glc; conditions: glycan notation: IUPAC condensed, linker removed
# In short: as §1
# [7] = system: GlcNAc(a1-4)Gal(b1-4)GlcNAc(b1-3)Gal(b1-4)GlcNAc(b1-3)Gal(b1-4)GlcNAc; conditions: glycan notation: IUPAC condensed, linker removed
# In short: as §1
# [8] = system: Glc(b1-4)Glc; conditions: glycan notation: IUPAC condensed, linker removed
# In short: as §1
# [9] = system: Gal6S(b1-4)Glc; conditions: glycan notation: IUPAC condensed, linker removed
# In short: as §1
# [10] = system: Glc(a1-4)Glc; conditions: glycan notation: IUPAC condensed, linker removed
# In short: as §1
# [11] = system: Glc(b1-6)Glc; conditions: glycan notation: IUPAC condensed, linker removed
# In short: as §1
# [12] = system: GalNAc(a1-3)GalNAc; conditions: glycan notation: IUPAC condensed, linker removed
# In short: as §1
# [13] = system: GalNAc(b1-6)GalNAc; conditions: glycan notation: IUPAC condensed, linker removed; mutation: R125K
# In short: as §1
# [14] = system: GlcNAc(a1-4)Gal(b1-4)GlcNAc(b1-3)Gal(b1-4)Glc; conditions: glycan notation: IUPAC condensed, linker removed
# In short: as §1
# [15] = system: GalNAc(a1-3)Gal; conditions: glycan notation: IUPAC condensed, linker removed
# In short: as §1
# [16] = system: GalNAc(b1-3)GalNAc; conditions: glycan notation: IUPAC condensed, linker removed
# In short: as §1
# [17] = system: GlcA(b1-3)Gal; conditions: glycan notation: IUPAC condensed, linker removed
# In short: as §1
# [18] = system: GlcA(b1-3)GlcNAc; conditions: glycan notation: IUPAC condensed, linker removed
# In short: as §1
# [19] = system: GalNAc(b1-3)Gal(a1-4)Gal(b1-4)GlcNAc; conditions: glycan notation: IUPAC condensed, linker removed
# In short: as §1
# [20] = system: GlcNAc(a1-4)Gal(b1-4)GlcNAc(b1-3)Gal(b1-4)GlcNAc; conditions: glycan notation: IUPAC condensed, linker removed
# In short: as §1
# Sequence of CHI3L1 (Homo sapiens), P36222 (P36222 whole entry): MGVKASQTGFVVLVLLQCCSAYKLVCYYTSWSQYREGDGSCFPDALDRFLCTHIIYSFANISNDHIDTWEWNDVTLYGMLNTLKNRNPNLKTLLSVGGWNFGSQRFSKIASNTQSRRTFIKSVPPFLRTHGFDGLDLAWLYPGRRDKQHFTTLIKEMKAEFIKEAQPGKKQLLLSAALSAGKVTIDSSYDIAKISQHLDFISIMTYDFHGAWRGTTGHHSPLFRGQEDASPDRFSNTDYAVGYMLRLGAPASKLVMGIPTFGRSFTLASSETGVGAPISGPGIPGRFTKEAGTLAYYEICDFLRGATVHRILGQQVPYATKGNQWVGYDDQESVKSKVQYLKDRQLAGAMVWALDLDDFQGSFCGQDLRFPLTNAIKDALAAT
# Sequence of PILRb (Mus musculus), Q2YSF2 (Q2YSF2 entry or part of it): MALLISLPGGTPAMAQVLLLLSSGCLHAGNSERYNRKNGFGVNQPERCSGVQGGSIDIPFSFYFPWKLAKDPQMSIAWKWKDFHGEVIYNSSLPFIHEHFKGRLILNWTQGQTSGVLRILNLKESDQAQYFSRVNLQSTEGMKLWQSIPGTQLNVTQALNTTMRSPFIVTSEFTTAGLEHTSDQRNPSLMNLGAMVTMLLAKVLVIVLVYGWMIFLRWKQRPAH
# Sequence of 6RG (Lolium perenne), B9U140 (B9U140 entry or part of it): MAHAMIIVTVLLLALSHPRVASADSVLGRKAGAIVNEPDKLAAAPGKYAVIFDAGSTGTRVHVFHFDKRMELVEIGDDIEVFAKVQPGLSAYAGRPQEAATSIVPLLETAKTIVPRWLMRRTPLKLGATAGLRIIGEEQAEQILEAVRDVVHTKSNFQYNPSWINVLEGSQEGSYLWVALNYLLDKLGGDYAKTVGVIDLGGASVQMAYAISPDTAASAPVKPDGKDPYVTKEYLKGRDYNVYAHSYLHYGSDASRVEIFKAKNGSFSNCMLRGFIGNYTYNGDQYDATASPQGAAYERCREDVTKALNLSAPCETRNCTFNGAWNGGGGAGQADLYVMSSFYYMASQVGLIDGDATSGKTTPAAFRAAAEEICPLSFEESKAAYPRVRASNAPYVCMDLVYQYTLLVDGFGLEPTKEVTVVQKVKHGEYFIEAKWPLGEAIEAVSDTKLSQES
# Sequence of wLAT-1A (Homo sapiens), Q01650 (Q01650 whole entry): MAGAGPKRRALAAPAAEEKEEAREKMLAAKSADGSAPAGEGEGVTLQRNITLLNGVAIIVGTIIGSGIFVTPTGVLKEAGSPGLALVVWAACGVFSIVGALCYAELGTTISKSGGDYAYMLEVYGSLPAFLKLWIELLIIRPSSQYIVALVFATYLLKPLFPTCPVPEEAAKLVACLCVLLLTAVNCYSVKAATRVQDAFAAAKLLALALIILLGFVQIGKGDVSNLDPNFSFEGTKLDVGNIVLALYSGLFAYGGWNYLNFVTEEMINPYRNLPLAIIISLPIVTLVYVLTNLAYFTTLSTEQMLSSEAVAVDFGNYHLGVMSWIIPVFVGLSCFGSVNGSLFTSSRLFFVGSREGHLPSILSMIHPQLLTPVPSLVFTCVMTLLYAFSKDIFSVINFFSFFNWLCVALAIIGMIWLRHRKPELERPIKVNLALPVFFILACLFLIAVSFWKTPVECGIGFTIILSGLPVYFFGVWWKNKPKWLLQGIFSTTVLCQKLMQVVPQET
# Sequence of Neurocan (Homo sapiens), O14594 (O14594 other isoform, or with tags, fused parts or gaps): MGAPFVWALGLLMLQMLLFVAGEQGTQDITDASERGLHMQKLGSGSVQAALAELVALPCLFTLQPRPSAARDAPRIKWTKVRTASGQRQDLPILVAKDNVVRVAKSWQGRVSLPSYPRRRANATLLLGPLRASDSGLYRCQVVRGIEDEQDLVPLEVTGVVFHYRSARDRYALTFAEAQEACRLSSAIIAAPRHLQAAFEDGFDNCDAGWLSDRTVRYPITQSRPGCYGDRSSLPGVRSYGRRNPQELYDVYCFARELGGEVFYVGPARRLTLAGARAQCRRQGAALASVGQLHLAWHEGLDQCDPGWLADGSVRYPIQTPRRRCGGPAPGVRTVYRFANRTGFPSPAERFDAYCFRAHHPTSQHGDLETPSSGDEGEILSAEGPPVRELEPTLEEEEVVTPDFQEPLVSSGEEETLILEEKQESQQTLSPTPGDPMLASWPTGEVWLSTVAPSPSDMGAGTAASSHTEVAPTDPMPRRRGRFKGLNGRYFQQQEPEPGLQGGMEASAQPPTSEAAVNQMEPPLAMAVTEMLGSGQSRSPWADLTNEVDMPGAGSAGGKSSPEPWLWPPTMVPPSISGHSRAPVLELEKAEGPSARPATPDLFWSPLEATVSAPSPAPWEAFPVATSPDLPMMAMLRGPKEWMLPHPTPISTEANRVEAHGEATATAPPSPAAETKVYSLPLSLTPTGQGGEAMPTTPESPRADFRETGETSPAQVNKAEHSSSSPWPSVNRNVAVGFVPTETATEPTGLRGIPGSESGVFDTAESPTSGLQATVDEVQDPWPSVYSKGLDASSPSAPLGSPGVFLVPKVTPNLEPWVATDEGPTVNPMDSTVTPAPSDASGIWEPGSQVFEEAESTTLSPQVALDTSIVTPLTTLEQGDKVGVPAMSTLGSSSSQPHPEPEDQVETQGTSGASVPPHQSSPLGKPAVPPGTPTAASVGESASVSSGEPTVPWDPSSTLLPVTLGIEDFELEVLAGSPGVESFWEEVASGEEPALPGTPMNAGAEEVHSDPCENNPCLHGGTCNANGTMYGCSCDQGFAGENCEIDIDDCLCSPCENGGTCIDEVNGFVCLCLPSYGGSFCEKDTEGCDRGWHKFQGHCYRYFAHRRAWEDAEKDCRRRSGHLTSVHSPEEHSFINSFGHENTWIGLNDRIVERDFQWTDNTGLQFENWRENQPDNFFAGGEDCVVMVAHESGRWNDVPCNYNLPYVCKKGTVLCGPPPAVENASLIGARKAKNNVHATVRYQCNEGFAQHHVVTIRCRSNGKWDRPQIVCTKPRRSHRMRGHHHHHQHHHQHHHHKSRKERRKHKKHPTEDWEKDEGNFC
# Sequence of Aggrecan (Rattus norvegicus), NP_071526 (chain, as listed by the source): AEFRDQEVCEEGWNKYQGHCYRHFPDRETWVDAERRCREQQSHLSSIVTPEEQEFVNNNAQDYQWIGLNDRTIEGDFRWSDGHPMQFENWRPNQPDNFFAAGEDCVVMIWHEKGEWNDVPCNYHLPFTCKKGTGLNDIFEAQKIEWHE
# Sequence of C3b (Homo sapiens), P01024 (P01024 23-667): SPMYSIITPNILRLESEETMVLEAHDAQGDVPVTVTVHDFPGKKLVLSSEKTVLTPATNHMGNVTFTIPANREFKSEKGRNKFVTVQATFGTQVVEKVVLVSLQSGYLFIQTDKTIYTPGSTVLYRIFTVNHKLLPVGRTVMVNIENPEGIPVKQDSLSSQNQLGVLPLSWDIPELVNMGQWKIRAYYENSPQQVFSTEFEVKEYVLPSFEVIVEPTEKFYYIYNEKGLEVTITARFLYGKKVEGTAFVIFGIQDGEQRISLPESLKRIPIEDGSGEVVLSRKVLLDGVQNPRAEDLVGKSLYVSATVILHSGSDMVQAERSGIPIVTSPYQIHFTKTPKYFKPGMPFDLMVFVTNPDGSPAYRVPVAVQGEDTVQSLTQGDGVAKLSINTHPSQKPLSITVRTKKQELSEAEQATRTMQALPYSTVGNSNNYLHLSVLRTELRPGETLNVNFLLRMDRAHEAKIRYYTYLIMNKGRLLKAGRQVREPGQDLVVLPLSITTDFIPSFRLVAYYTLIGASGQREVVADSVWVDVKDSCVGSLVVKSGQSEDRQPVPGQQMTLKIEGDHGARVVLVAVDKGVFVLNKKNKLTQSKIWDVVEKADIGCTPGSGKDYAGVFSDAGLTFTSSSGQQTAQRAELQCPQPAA
# Sequence of PILRa (Mus musculus), Q2YSF3 (Q2YSF3 entry or part of it): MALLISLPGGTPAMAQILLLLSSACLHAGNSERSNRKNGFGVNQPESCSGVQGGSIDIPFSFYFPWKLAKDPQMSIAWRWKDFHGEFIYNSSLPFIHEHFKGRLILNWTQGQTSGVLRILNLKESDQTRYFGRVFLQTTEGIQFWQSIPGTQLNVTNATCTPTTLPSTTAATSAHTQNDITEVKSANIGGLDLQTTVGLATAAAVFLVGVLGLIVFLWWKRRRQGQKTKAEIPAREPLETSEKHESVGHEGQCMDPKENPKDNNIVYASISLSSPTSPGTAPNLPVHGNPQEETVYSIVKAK
# Sequence of Avaren (Actinomycete K97) (chain, as listed by the source): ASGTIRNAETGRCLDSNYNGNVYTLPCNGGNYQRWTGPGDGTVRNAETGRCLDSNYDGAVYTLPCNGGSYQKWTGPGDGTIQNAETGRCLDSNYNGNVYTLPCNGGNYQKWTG
# Sequence of Regenerating Gene IV (Homo sapiens), Q9BYZ8 (Q9BYZ8 whole entry, looked up): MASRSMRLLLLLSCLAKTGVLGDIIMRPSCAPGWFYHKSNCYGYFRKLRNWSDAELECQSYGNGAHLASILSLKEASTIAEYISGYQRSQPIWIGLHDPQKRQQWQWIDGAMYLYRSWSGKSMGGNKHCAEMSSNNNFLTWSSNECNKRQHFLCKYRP
# Sequence of CHT (Homo sapiens) (chain, as listed by the source): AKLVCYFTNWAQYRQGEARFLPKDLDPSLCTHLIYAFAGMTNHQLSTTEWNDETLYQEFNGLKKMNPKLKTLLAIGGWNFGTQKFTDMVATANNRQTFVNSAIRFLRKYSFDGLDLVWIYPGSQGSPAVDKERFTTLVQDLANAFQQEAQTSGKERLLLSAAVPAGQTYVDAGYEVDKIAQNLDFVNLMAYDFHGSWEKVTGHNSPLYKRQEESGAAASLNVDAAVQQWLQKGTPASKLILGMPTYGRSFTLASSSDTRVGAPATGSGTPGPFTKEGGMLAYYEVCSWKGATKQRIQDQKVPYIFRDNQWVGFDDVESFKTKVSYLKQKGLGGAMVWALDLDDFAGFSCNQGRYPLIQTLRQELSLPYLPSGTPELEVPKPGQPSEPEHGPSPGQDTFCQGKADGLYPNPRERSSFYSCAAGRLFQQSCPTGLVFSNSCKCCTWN
substance,measurement,setting,value
CHT (Homo sapiens),glycan array binding signal (z-score),"[1]; mutation: D138V, E140I",-0.189
"Aggrecan (Rattus norvegicus), NP_071526",glycan array binding signal (z-score),[2],0.017
same,glycan array binding signal (z-score),[3],0.828
"CHI3L1 (Homo sapiens), P36222",glycan array binding signal (z-score),[4],0.48
same,glycan array binding signal (z-score),[5],1.01
same,glycan array binding signal (z-score),[6],-0.073
same,glycan array binding signal (z-score),[7],-0.129
"Regenerating Gene IV (Homo sapiens), Q9BYZ8",glycan array binding signal (z-score),[8],5.46
"HARE (Homo sapiens), Q8WWQ8",glycan array binding signal (z-score),[9],0.81
"C3b (Homo sapiens), P01024",glycan array binding signal (z-score),[10],-0.67
same,glycan array binding signal (z-score),[11],3.33
MpAFP RI GFP (Marinomonas primoryensis),glycan array binding signal (z-score),[12],-0.566
"PILRa (Mus musculus), Q2YSF3",glycan array binding signal (z-score),[6],-0.233
same,glycan array binding signal (z-score),[11],-0.169
Avaren (Actinomycete K97),glycan array binding signal (z-score),[5],-0.14
"Siglec-8 (Homo sapiens), Q9NYZ4",glycan array binding signal (z-score),[9]; mutation: R125K,0.06
same,glycan array binding signal (z-score),[13],-0.055
same,glycan array binding signal (z-score),[14],-0.267
"wLAT-1A (Homo sapiens), Q01650",glycan array binding signal (z-score),[12],6.65
same,glycan array binding signal (z-score),[15],3.46
same,glycan array binding signal (z-score),[16],1.87
"Neurocan (Homo sapiens), O14594",glycan array binding signal (z-score),[17],0.453
same,glycan array binding signal (z-score),[18],10.5
same,glycan array binding signal (z-score),[14],-0.326
same,glycan array binding signal (z-score),[3],4.73
"PILRb (Mus musculus), Q2YSF2",glycan array binding signal (z-score),[19],-0.074
same,glycan array binding signal (z-score),[16],0.288
same,glycan array binding signal (z-score),[20],0.156
"6RG (Lolium perenne), B9U140",glycan array binding signal (z-score),[9],0.084
same,glycan array binding signal (z-score),[15],-0.395
same,glycan array binding signal (z-score),[1],-0.228
